# Target: T1, Ephrin type-B receptor 4 (Homo sapiens) (UniProt P54760);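 also: reported value is the mean percent inhibition of EPHB4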
# T1 sequence (whole entry): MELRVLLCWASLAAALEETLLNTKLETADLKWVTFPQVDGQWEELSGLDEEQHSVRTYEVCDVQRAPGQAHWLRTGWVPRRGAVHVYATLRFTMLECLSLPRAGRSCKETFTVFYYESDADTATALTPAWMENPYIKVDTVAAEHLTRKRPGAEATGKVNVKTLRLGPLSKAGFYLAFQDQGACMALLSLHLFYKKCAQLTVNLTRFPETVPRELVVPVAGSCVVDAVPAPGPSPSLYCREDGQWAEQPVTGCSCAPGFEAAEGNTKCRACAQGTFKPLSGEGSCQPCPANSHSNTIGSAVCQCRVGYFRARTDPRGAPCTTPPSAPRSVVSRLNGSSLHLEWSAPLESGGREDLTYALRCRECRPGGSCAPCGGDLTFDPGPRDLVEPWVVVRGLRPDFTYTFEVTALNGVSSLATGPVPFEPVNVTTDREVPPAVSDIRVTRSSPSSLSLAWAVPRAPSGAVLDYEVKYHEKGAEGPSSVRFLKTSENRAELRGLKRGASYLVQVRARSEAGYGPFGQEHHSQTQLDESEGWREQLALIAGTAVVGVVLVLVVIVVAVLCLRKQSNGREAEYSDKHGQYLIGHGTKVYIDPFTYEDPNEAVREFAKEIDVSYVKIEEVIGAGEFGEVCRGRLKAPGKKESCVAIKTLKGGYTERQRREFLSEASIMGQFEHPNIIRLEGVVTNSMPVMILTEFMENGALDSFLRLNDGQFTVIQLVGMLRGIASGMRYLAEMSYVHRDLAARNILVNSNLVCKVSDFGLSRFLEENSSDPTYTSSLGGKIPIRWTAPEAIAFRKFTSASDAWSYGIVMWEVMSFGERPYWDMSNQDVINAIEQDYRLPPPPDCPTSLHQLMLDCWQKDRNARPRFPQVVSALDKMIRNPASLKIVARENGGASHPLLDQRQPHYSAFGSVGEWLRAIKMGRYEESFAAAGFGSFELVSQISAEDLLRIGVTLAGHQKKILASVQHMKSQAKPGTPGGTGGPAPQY
# Conditions: at 1 µM
row,SMILES,inhibition
1,COc1cc2ncn(-c3cc(OCc4ccccc4S(C)(=O)=O)c(C#N)s3)c2cc1OC,17.1%
2,COc1cc2ncnc(Nc3ccc(C)c(O)c3)c2cc1OC,36.9%
3,NS(=O)(=O)c1cccc(-c2cc3ccncc3cc2OCc2ccccc2)c1,2.84%
4,COC(=O)c1cncc(/C=C/c2c(C)cc(O)cc2C)c1,38.7%
5,COc1cc(Nc2nccc(-c3cnn4ncccc34)n2)cc(OC)c1,25.6%

# Target: Receptor tyrosine-protein kinase erbB-2 (Homo sapiens) (UniProt P04626)
# Conditions: at 0.1 µM
# Receptor tyrosine-protein kinase erbB-2 (Homo sapiens), sequence (P04626 whole entry): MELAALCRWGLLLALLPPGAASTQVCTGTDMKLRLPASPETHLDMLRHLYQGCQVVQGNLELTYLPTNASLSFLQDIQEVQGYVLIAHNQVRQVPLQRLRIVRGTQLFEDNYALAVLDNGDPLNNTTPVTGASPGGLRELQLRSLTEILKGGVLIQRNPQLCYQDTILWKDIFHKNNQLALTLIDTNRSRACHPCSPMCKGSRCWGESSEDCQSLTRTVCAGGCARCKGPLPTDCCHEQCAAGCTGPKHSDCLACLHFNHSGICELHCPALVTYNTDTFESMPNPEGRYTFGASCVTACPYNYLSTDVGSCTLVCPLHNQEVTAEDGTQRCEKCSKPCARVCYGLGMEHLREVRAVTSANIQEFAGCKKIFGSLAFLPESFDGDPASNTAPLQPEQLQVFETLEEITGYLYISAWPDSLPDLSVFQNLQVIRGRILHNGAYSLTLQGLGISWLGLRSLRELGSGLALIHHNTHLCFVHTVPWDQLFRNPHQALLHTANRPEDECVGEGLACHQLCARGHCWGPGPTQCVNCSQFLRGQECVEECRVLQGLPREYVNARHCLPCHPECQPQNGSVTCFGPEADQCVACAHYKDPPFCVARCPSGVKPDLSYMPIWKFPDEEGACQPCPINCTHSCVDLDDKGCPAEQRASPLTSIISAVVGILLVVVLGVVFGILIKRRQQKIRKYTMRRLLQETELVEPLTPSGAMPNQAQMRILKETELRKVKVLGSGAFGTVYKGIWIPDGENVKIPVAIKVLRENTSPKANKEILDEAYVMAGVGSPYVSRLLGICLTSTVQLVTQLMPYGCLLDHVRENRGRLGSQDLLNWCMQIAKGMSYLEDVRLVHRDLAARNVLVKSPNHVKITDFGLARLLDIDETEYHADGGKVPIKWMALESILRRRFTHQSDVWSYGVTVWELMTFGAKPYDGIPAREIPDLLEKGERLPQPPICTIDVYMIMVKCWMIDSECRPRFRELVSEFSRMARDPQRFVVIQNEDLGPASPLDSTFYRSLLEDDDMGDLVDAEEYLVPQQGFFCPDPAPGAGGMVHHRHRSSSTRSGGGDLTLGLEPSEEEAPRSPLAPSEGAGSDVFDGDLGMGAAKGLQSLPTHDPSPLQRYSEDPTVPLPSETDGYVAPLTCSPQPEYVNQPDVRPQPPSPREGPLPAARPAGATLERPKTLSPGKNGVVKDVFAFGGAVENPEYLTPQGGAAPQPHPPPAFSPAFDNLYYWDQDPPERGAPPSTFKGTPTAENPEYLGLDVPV
row,SMILES,inhibition
1,C[C@@H](Oc1cc(-n2cnc3ccc(OCC4CCN(C)CC4)cc32)sc1C(N)=O)c1ccccc1C(F)(F)F,-0.64%
2,Cc1cc(O)cc(C)c1/C=C/c1cncc(C(=O)N(C)C)c1,1.35%
3,c1ccc(Nc2ncc(-c3ccccc3)o2)cc1,43.6%
4,COc1ccc(-c2nn3ncccc3c2-c2ccnc(Nc3cccc(C(F)(F)F)c3)n2)cc1,3.15%
5,Cc1ccc(NC(=O)CC2CC2)cc1-c1ccc(C(=O)NCC2CC2)cc1,0.13%
6,COC(=O)c1ccc2c(c1)C(=Cc1cc(Br)c(O)c(Br)c1)C(=O)N2,-0.98%
7,Cc1ccc2c(-c3ccnc(Nc4ccc5c(c4)OCCO5)n3)c(-c3ccc(C(F)(F)F)cc3)nn2n1,2.13%
8,COc1cc(/C=N/Nc2ncnc3c2cnn3C(C)C)ccc1O,1.13%
9,Nc1ccc(C#Cc2cncnc2Nc2ccc(OCc3cccc(F)c3)c(Cl)c2)cc1,5.63%
10,ON=C1CCc2cc(-c3nc(C4CCNCC4)[nH]c3-c3ccncc3)ccc21,-0.06%
11,COc1cccc(-n2ncc3c(N/N=C/c4ccc(C)cc4)ncnc32)c1,2.26%
12,CCS(=O)(=O)c1ccc(OC)c(Nc2ncc(-c3cccc(OC)c3)o2)c1,-0.52%
13,CC(C)c1ccc2c(c1)NC(=O)/C2=N/Nc1ccc(S(N)(=O)=O)cc1,3%
14,Cc1cc(Cl)cc2c1NC(=O)C2=NNc1ccc(S(N)(=O)=O)cc1,2.46%
15,CC(C)c1ccc(Nc2nccc(-c3cnn4ncccc34)n2)cc1,0.95%
16,N#Cc1cccc(Nc2nccc(-c3cnn4ncccc34)n2)c1,1.23%
17,Oc1cccc(-c2nc(-c3ccccc3)[nH]c2-c2ccncc2)c1,4.55%

row,SMILES,inhibition
1,CN1CCN(C(=O)c2ccc(NC(=O)Nc3ccc(N(C)c4ccnc(Nc5ccc(CS(C)(=O)=O)cc5)n4)cc3)cc2)CC1,0.08%
2,COC(=O)Nc1nc2cc(Oc3ccc(NC(=O)Nc4cccc(Br)c4)cc3)ccc2[nH]1,3.03%
3,COc1cccc(-n2ncc3c(N/N=C/c4ccc(S(C)(=O)=O)cc4)ncnc32)c1,2.7%
4,NS(=O)(=O)c1ccc(NC=C2C(=O)Nc3ccc4ncsc4c32)cc1,1.93%
5,CS(=O)(=O)CCNCc1nc(-c2ccc3ncnc(Nc4ccc(OCc5cccc(C(F)(F)F)c5)cc4)c3c2)cs1,4.71%
6,C[C@@H](Oc1cc(-n2cnc3ccc(OC[C@@H](O)CO)cc32)sc1C(N)=O)c1ccccc1Cl,0%
7,NS(=O)(=O)c1ccc(-c2cc3ccncc3cc2OCc2ccccc2)cc1,2.03%
8,NS(=O)(=O)c1ccc(Nc2cc(-c3cccc(O)c3)n[nH]2)cc1,1.73%
9,Cc1ccc(Nc2ccnc(Nc3cccc(C(N)=O)c3)n2)cc1O,2.41%
10,COc1cccc(-n2nc(C)c3c(N/N=C(\C)c4ccncc4)ncnc32)c1,0.07%
11,CCn1c(-c2nonc2N)nc2ccc(F)cc21,5.65%
12,COc1cc2ncn(-c3cc(OCc4ccccc4S(C)(=O)=O)c(C#N)s3)c2cc1OC,0.83%
13,COc1cc2ncnc(Nc3ccc(C)c(O)c3)c2cc1OC,7.8%
14,NS(=O)(=O)c1cccc(-c2cc3ccncc3cc2OCc2ccccc2)c1,1.13%
15,COC(=O)c1cncc(/C=C/c2c(C)cc(O)cc2C)c1,1.31%
16,COc1cc(Nc2nccc(-c3cnn4ncccc34)n2)cc(OC)c1,2.17%

# Target: Receptor tyrosine-protein kinase erbB-2 (Homo sapiens) (UniProt P04626)
# Conditions: at 1 µM
row,SMILES,inhibition
1,C[C@@H](Oc1cc(-n2cnc3ccc(OCC4CCN(C)CC4)cc32)sc1C(N)=O)c1ccccc1C(F)(F)F,0.08%
2,Cc1cc(O)cc(C)c1/C=C/c1cncc(C(=O)N(C)C)c1,-0.95%
3,c1ccc(Nc2ncc(-c3ccccc3)o2)cc1,8.36%
4,COc1ccc(-c2nn3ncccc3c2-c2ccnc(Nc3cccc(C(F)(F)F)c3)n2)cc1,9.69%
5,Cc1ccc(NC(=O)CC2CC2)cc1-c1ccc(C(=O)NCC2CC2)cc1,3.41%
6,COC(=O)c1ccc2c(c1)C(=Cc1cc(Br)c(O)c(Br)c1)C(=O)N2,3.44%
7,Cc1ccc2c(-c3ccnc(Nc4ccc5c(c4)OCCO5)n3)c(-c3ccc(C(F)(F)F)cc3)nn2n1,4.1%
8,COc1cc(/C=N/Nc2ncnc3c2cnn3C(C)C)ccc1O,3.23%
9,Nc1ccc(C#Cc2cncnc2Nc2ccc(OCc3cccc(F)c3)c(Cl)c2)cc1,10.1%
10,ON=C1CCc2cc(-c3nc(C4CCNCC4)[nH]c3-c3ccncc3)ccc21,-5.12%
11,COc1cccc(-n2ncc3c(N/N=C/c4ccc(C)cc4)ncnc32)c1,3.43%
12,CCS(=O)(=O)c1ccc(OC)c(Nc2ncc(-c3cccc(OC)c3)o2)c1,0.18%
13,CC(C)c1ccc2c(c1)NC(=O)/C2=N/Nc1ccc(S(N)(=O)=O)cc1,2.17%
14,Cc1cc(Cl)cc2c1NC(=O)C2=NNc1ccc(S(N)(=O)=O)cc1,3.15%
15,CC(C)c1ccc(Nc2nccc(-c3cnn4ncccc34)n2)cc1,3.22%
16,N#Cc1cccc(Nc2nccc(-c3cnn4ncccc34)n2)c1,5.3%
17,Oc1cccc(-c2nc(-c3ccccc3)[nH]c2-c2ccncc2)c1,3.87%

row,SMILES,inhibition
1,CN1CCN(C(=O)c2ccc(NC(=O)Nc3ccc(N(C)c4ccnc(Nc5ccc(CS(C)(=O)=O)cc5)n4)cc3)cc2)CC1,3.94%
2,COC(=O)Nc1nc2cc(Oc3ccc(NC(=O)Nc4cccc(Br)c4)cc3)ccc2[nH]1,0.8%
3,COc1cccc(-n2ncc3c(N/N=C/c4ccc(S(C)(=O)=O)cc4)ncnc32)c1,3.96%
4,NS(=O)(=O)c1ccc(NC=C2C(=O)Nc3ccc4ncsc4c32)cc1,-0.87%
5,CS(=O)(=O)CCNCc1nc(-c2ccc3ncnc(Nc4ccc(OCc5cccc(C(F)(F)F)c5)cc4)c3c2)cs1,4.32%
6,C[C@@H](Oc1cc(-n2cnc3ccc(OC[C@@H](O)CO)cc32)sc1C(N)=O)c1ccccc1Cl,0.61%
7,NS(=O)(=O)c1ccc(-c2cc3ccncc3cc2OCc2ccccc2)cc1,3.62%
8,NS(=O)(=O)c1ccc(Nc2cc(-c3cccc(O)c3)n[nH]2)cc1,-4.93%
9,Cc1ccc(Nc2ccnc(Nc3cccc(C(N)=O)c3)n2)cc1O,5.7%
10,COc1cccc(-n2nc(C)c3c(N/N=C(\C)c4ccncc4)ncnc32)c1,2.47%
11,CCn1c(-c2nonc2N)nc2ccc(F)cc21,14%
12,COc1cc2ncn(-c3cc(OCc4ccccc4S(C)(=O)=O)c(C#N)s3)c2cc1OC,-1.42%
13,COc1cc2ncnc(Nc3ccc(C)c(O)c3)c2cc1OC,26.3%
14,NS(=O)(=O)c1cccc(-c2cc3ccncc3cc2OCc2ccccc2)c1,-3.29%
15,COC(=O)c1cncc(/C=C/c2c(C)cc(O)cc2C)c1,2.82%
16,COc1cc(Nc2nccc(-c3cnn4ncccc34)n2)cc(OC)c1,-0.98%
